Assay outcomes deposited in PubChem BioAssay by National Center for Advancing Translational Sciences (NCATS).
HEK cytotox = kills HEK 293 cells | HEK 293 viability, ATP luminescence (CellTiter-Glo), 48-72 h | Potency, µM (top dose mostly 115 µM), inactives show at the highest dose activity change, negative = cytotoxicity, usual class: inhibitors | actives 6.6% (n = 94,000) | AID 1345083; further: on the % scale 0 is the no-effect control and ±100 the full control effect; nearly all actives have a fitted effect of over 60% in size
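qHTS cytotoxicity; HEK 293, 250 cells/well; compound pinned; 48 or 72 hr, 37 degree Celsius, 5% CO2, 95% humidity; CellTiter-Glo, 10 min RT; luminescence (ATP).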
3T3 cytotox = kills NIH 3T3 cells; NIH 3T3 viability, CellTiter-Glo ATP luminescence, 48-72 h; AID 1345082; Potency, µM (series often up to 96.7 µM), for inactives: top-dose activity change, negative = cytotoxicity, most hits filed as inhibitors; actives 4.3% (n = 94,000); further: on the % scale 0 is the no-effect control and ±100 the full control effect; nearly all actives have a fitted effect of over 55% in size
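Mouse fibroblast NIH 3T3 cells, 400 per well, received compound via pintool and were incubated for 48 or 72 hr prior to CellTiter-Glo ATP luminescence measurement.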
NPR1 antag = antagonists of human natriuretic peptide receptor Npr1. AID 1347048. Potency, µM (highest dose often 46.3 µM), for inactives: top-dose activity change, negative = inhibition, usual class: inhibitors. HEK293 hNpr1 GloSensor cGMP, ANP-stimulated luminescence. actives 1.6% (n = 76,000). P16066; calls by dose curve; further: on the % scale 0 is the no-effect control and ±100 the full control effect; nearly all actives have a fitted effect of over 60% in size
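HEK293 cells stably expressing human Npr1 and cGMP GloSensor pGS-40F, loaded 2 h with 2% GloSensor reagent, given compound 30 min at room temperature. Luminescence read before and 20 min after 0.1 nM hNppA.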
FLuc inh-1 = blocks purified firefly luciferase enzyme activity; P08659; purified P. pyralis luciferase, luminescence, biochemical; Potency, µM (highest dose often 115 µM), hits mostly inhibitors; actives 2.5% (n = 76,000); AID 1347043; further: on the % scale 0 is the no-effect control and ±100 the full control effect; nearly all actives have a fitted effect of over 65% in size
Target sequence (P08659 whole entry, looked up): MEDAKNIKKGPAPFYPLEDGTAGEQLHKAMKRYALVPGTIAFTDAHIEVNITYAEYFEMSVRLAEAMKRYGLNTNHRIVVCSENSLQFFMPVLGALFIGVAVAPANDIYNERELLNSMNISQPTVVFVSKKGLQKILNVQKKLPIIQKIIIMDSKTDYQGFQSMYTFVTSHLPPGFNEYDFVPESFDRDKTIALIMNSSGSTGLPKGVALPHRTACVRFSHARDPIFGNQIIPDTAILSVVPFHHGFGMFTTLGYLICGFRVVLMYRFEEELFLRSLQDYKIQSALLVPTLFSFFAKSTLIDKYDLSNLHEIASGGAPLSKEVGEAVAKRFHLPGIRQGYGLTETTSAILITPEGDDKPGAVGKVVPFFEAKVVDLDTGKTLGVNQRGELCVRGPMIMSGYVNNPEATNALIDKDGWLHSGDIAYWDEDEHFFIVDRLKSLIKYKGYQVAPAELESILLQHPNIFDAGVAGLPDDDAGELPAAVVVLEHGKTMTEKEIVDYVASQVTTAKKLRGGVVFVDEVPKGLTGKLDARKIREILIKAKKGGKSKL
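Inhibitors were tested against purified firefly luciferase in a biochemical, low-substrate format (both substrates at 10uM) and luminescence measured with a CCD imager.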
GPT2 inhibitor = GPT2 alanine aminotransferase inhibition | Recombinant GPT2, coupled pyruvate oxidase/HRP Amplex Red fluorescence | Potency, µM (series often up to 57.7 µM), for the others: at the highest dose activity change, negative = inhibition, hits mostly inhibitors | actives 0.25% (n = 100,000); further: on the % scale 0 is the no-effect control and ±100 the full control effect; nearly all actives have a fitted effect of over 60% in size
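Fluorescence of coupled pyruvate oxidase/HRP/Amplex Red system (50uM Amplex, 30 min, dark) reports pyruvate formed by GPT2. Enzyme reaction: 10ng/uL GPT2, 2mM L-alanine, 250uM a-KG, 30 min room temperature, pH 7.5; 50uM AOA control.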
FLuc SDR -ATP = binders stabilizing firefly luciferase, without ATP; shares compounds with FLuc inh-1; Purified FLuc-C-HiBiT, Nano-Glo HiBiT luminescence, no ATP; Potency, µM (series often up to 32.7 µM), for inactives: at the highest dose activation (signal gain), actives largely listed as activators; actives 7.8% (n = 1,300); AID 1963318; further: nearly all actives have a fitted effect of over 55% in size
FLuc SDR ATP = stabilizes firefly luciferase with ATP present; actives 8.7% (n = 1,300); Potency, µM (top dose mostly 32.7 µM), inactives show at the top dose activation (gain of signal), actives largely listed as activators; purified FLuc-C-HiBiT + ATP, HiBiT complementation luminescence; shares compounds with FLuc inh-1;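 further: signal reports ligand binding via conformational change of the enzyme rather than luciferase catalysis; % of control where 0% means no effect; nearly all actives have a fitted effect of over 55% in size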
FLuc inh-2 = blocks firefly luciferase enzymatic activity; shares compounds with FLuc inh-1; purified FLuc-C-HiBiT enzyme, luciferin luminescence; Potency, µM (titrated, usually from 32.7 µM), without a hit: at the highest dose activity change, negative = inhibition, usual class: inhibitors; actives 42% (n = 1,300); AID 1963320; further: on the % scale 0 is the no-effect control and ±100 the full control effect; nearly all actives have a fitted effect of over 70% in size
Active calls of the source: *; i = inactive; ? = inconclusive; · = not tested or not shown; [ ] = dose if it differs, or a comment. Compounds with a hit are over-represented: about 10% of the library has one in this group of screens. Unless noted, the call rests on the fitted dose curve; in most records, active means well fitted curve in the direction sought with a large enough effect; inconclusive means small, poorly fitted or top-dose-only effect, or another doubt; inactive means no such curve, though single readings can be large; an effect the other way counts as inactive or inconclusive. Potency means the concentration at half of the fitted maximal effect.

SMILES | HEK cytotox | 3T3 cytotox | NPR1 antag | FLuc inh-1 | GPT2 inhibitor | FLuc SDR -ATP | FLuc SDR ATP | FLuc inh-2
COCC(C)Nc1ncnc2c1cnn2-c1cccc(Cl)c1 (centres undefined) | · | · | · | · | · | 23.4% | 16.5% | ?
CCCC(O)CN1CCC(=O)N(CC)Cc2cc(F)ccc21 (centres undefined) | ? | -18.0% | · | · | · | · | · | ·
Cc1cn2nc(C(=O)Nc3ccc(C(=O)NCCc4cccs4)cc3)cc2c(=O)[nH]1 | 16.4% | 4.8% | -5.7% | 4.47µM* | i | ? | ? | 8.81µM*
Cc1nn2c(c1-c1ccccc1C(N)=O)N(C(=O)c1ccccc1)CCC2 | i | ? | 0.5%[70.6 µM] | i | -2.9%[88.5 µM] | · | · | ·
COc1ccc(C2(C(=O)NCc3cccc(F)c3)CCOCC2)cc1 | -2.1%[172 µM] | -19.8%[138 µM] | · | · | · | · | · | ·
C=CC(=O)Nc1cccc(Nc2nc(Nc3ccc(OCCOC)cc3)ncc2F)c1 | · | · | · | · | i | · | · | ·
CC1(c2noc(C3CC3)n2)CCN(C(=O)CCc2nc3ccc(Cl)cc3[nH]2)CC1 | ? | -23.1% | -19.8% | i | i | · | · | ·
O=C(C[C@@H]1CCNC[C@@H]1Cc1cc(COc2ccccc2)on1)NCc1cccs1 | ? | ? | -12.8%[70.6 µM] | i | -5.3%[88.5 µM] | · | · | ·
COc1cccc(CC(=O)NCCn2ccn3nc(-c4ccc(C)c(C)c4)cc3c2=O)c1 | 79.4µM* | ? | -2.7% | 12.6µM* | -3.4% | 22.9% | 13.3% | ?
O=C(N1c2ccccc2CC1c1noc(C2CCOCC2)n1)C1(c2ccccc2)CC1 (centres undefined) | ? | -23.5% | -20.8% | 8.91µM* | 3.1% | 19.3% | 14.5% | ?
c1ccc(CCCc2noc(-c3ccc(NCc4ccccn4)nc3)n2)cc1 | ? | -18.2% | ? | 12.6µM* | 4.7%[11.5 µM] | 9.8% | 8.4% | -10.0%
O=C(CC1CC1)N1CCC(Oc2cnc3c(ccn3-c3cncnc3)c2)CC1 | ? | ? | -2.4%[70.6 µM] | i | -9.5%[88.5 µM] | · | · | ·
COCCNc1oc(-c2ccc(OC)cc2)nc1C#N | · | · | · | · | · | 22.5% | 14.8% | ?
CN(c1ccc(NC(=O)Nc2ccc(OC(F)(F)F)cc2)cc1)c1ccnc(Nc2cccc(S(N)(=O)=O)c2)n1 | · | · | · | · | · | 16.0% | 8.9% | 2.0%
COc1ccc(-c2cc3c(cn2)CN(Cc2cccnc2)CCN3)cc1F | ? | -14.1%[138 µM] | ? | 5.01µM* | -3.0%[88.5 µM] | ? | 17.5%[49.3 µM] | 14.3µM*
Cc1ccc(N2CCC(NC(=O)Cc3ccccc3Cl)C2=O)cc1 (centres undefined) | -1.8% | i | -4.0% | i | i | · | · | ·
O=C(Nc1ccc(-c2nc3ccccc3s2)c(O)c1)c1ccc(Br)cc1 | · | · | · | · | · | 15.5% | 10.1% | 4.8%
Cc1ccc(C(=O)Nc2ccc3c(N4CCOCC4)ncnc3c2)cc1C | ? | ? | -14.5% | ? | ? | · | · | ·
Cc1cccc(-c2cccc(CN3CCC(NC(=O)c4ccccc4Cl)CC3)c2)c1 | ? | ? | · | · | i | · | · | ·
Cn1ccnc1CN1CCNc2cc(Nc3ccccc3)ncc2C1 | ? | ? | -13.8%[70.6 µM] | 4.47µM* | -4.6%[88.5 µM] | 25.9%[49.3 µM] | 17.4%[49.3 µM] | ?
O=c1oc2ccc(F)cc2cc1-c1nc(-c2cccs2)no1 | · | · | · | · | · | 14.1% | 19.5% | ?
COc1cccc(C(=O)Nc2ccc(O)c(-c3nc4ccccc4s3)c2)c1 | · | · | · | · | · | 12.9% | 8.2% | -7.8%
OC1CC(c2cc(N3CCc4c(Cl)cccc4C3)ncn2)C1 (centres undefined) | ? | ? | 2.51µM* | 1.26µM* | -28.2% | 17.9% | ? | ?
CC(=O)Oc1c(-c2ccc(NC(=O)c3ccco3)cc2)c(C2CC2)nn1-c1cccc(C)c1 | ? | ? | -4.0% | i | ? | · | · | ·
COCCNC(=O)C1(C)CN(C)Cc2ccc(Nc3ccccc3)nc21 (centres undefined) | ? | -22.5%[138 µM] | -0.3%[70.6 µM] | i | -5.0%[88.5 µM] | · | · | ·
SMILES | HEK cytotox | 3T3 cytotox | NPR1 antag | FLuc inh-1 | GPT2 inhibitor | FLuc SDR -ATP | FLuc SDR ATP | FLuc inh-2
CN(C)C(=O)N(C)C1CCc2ccccc2C1 (centres undefined) | -7.8%[172 µM] | -26.1%[138 µM] | 4.3%[70.6 µM] | i | -4.2%[88.5 µM] | · | · | ·
c1ccc(CCCNc2nccc(-c3ccccn3)n2)nc1 | ? | -30.2% | 1.5% | 10µM* | -28.6% | 14.4% | 15.3% | 1.2%
O=C(NC1CCCCCC1)C1CCN(C(=O)c2ncn3c2COC(c2ccccc2)C3)CC1 (centres undefined) | 11.2% | i | -2.3% | 12.6µM* | i | 13.3% | ? | 7.85µM*
COc1cccc(C(=O)N2CCC(CCOc3ccc(F)cc3)C2)c1 (centres undefined) | ? | ? | · | · | i | · | · | ·
O=C(Nc1ccc2c(c1)OCCO2)N1CCCC1Cc1noc(Cc2ccccc2)n1 (centres undefined) | -23.4% | ? | · | · | i | · | · | ·
COc1cccc(-c2cccc(COc3cnc4c(ccn4CC(=O)O)c3)c2)c1 | · | · | · | · | · | 7.4%[49.3 µM] | 4.8%[49.3 µM] | ?
CC(C)(C)c1ccc(-c2cc(C[C@H]3CNCC[C@H]3CC(=O)O)no2)cc1 | ? | -28.4%[138 µM] | 1.5%[70.6 µM] | ? | -3.2%[88.5 µM] | · | · | ·
Cc1[nH]nc2c1C(c1ccc(Cl)cc1)C(C#N)=C(N)O2 (centres undefined) | ? | -22.4% | -5.3% | i | ? | 11.0% | 8.4% | -8.6%
Cc1ccc(Nc2ccnc(N3CCC(C(=O)NCC(F)F)CC3)n2)cc1 | ? | ? | · | · | -4.2% | · | · | ·
Cc1ccc(-c2nc(C)c(CCNC(=O)c3cccs3)s2)cc1 | · | · | · | · | · | 12.1% | 9.4% | ?
O=C(NCCN1CCOCC1)c1nc2sccn2c1-c1cccnc1 | i | -5.7%[138 µM] | · | · | i | · | · | ·
CC1(c2noc(-c3ccccn3)n2)CCN(C(=O)C2CCN(C(=O)c3ccc(=O)[nH]c3)CC2)CC1 | -19.8% | ? | 15.1% | i | i | · | · | ·
COc1cccc(-c2cccc(C(=O)N3CCCC3C(=O)N3CCC(c4ccccc4)CC3)c2)c1 (centres undefined) | ? | ? | · | · | i | · | · | ·
CN(C)C[C@@H]1CN(C)C[C@H]1NS(=O)(=O)c1ccccc1C(F)(F)F | -19.5% | -12.7% | -1.0% | i | i | · | · | ·
Cc1ccc(C(=O)N2CCC(Cc3nc(-c4cnccn4)no3)CC2)cc1C | -29.7% | ? | -6.8% | i | i | · | · | ·
